C2C12 statin – suppressors of simvastatin-induced myotoxicity in C2C12 myotubes; ATP luminescence, 48 h; scaled: DMSO 0, geranylgeraniol control 100; rescue of ATP level, % at 7.49 µM; 330,000 compounds, 0.78% hits; AID 602340;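 active means mean ATP rescue above about 67%, or every replicate alone reaching that limit, limit read from the data, passing the limit was not always enough; inconclusive means no clear call, values can overlap the other calls; inactive means mean under the limit and some replicate under it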;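 further: myotubes were challenged with 10 µM simvastatin during compound exposure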
Wnt act – activates Wnt/beta-catenin signaling in a reporter cell assay | activator, plate reader | activation, % at 9.35 µM | 300,000 compounds, 1.2% hits; in the data active means activation above about 30%, passing the limit was not always enough; inconclusive means no clear call, values can overlap the other calls
esBAF inh – SWI/SNF esBAF complex inhibition; AID 602393; reporter increase, % at 12.5 µM; mouse ES cells, Bmi1-luciferase knock-in reporter, 24 h; 100% = twice the neutral-well signal; 350,000 compounds, 2% hits; in the data active means activation above about 40%; inconclusive means no clear call, values can overlap the other calls;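 further: a rise in the Bmi1 reporter signal indicates esBAF inhibition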
MITF act – activators of MITF-driven TRPM1 promoter activity in SK-MEL-5 cells; activation, % at 12.5 µM; SK-MEL-5 TRPM1-promoter luciferase, 24 h; % of positive control, neutral wells = 0; 300,000 compounds, 0.75% hits;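 active means mean activation of at least 80% with every replicate also reaching 80%; inconclusive means mean reaches 80% but some replicate falls short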
Rtt109 Vps75 – blocks Candida albicans Rtt109/Vps75 acetyltransferase activity; AID 540336; purified Rtt109/Vps75, ThioGlo CoA-SH fluorescence, 4 h; inhibition, % at 34.9 µM; 330,000 compounds, 0.16% hits;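 active means inhibition of at least 50% in every replicate; inconclusive means best replicate reaches 50% inhibition but some replicates fall short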
Target sequence (Q5AAJ8 whole entry, looked up): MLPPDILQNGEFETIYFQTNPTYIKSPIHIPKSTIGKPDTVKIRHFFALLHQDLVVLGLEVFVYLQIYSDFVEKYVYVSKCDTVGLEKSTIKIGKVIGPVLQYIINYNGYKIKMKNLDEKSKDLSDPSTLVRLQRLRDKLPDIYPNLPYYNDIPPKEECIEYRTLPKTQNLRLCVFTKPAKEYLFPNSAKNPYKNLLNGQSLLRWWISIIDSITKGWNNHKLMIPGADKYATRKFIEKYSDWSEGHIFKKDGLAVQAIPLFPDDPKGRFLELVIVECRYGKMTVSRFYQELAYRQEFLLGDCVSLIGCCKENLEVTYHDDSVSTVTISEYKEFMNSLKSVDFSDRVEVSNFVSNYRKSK
Large screens that a line does not name were inactive. Only some compounds are listed: those with a hit (about 3.1% of all), similar ones and a draw of the others.

COc1ccc2oc(-c3ccccc3)cc(=O)c2c1	none (no result: MITF act, Rtt109 Vps75)
CC(=O)c1ccc(NC(=O)NC2CCCCCCC2)cc1	Wnt act inconclusive, esBAF inh 68
O=[N+]([O-])c1ccc2nc(/C=C/c3ccc(Cl)cc3)[nH]c2c1	esBAF inh 46.7 (no result: Rtt109 Vps75)
NC(=O)C1CC(=O)N(c2ccc(OCc3ccc(Cl)c(Cl)c3)cc2)C1 (configuration not stated)	Wnt act 53.6, esBAF inh 50.8 (no result: MITF act, Rtt109 Vps75)
C[C@@H]1CN([C@@H](C)CO)C(=O)c2cc(NS(=O)(=O)c3ccc(Cl)cc3)ccc2O[C@@H]1CN(C)S(=O)(=O)c1ccccc1	none (no result: Wnt act, MITF act, Rtt109 Vps75)
NC(=O)C1CC(=O)N(c2ccc(OCC(=O)Nc3ccccc3F)cc2)C1 (configuration not stated)	Wnt act 33.8
CCCc1cc(C(F)(F)F)c(C#N)c(=O)[nH]1	none
O=C(OCC(=O)N1CCCCCC1)c1cccnc1Cl	none
Clc1ccc(-c2nc3ccc(Cl)cn3c2Cc2ccsc2)cc1	esBAF inh 71 (no result: MITF act, Rtt109 Vps75)
Cc1cc(C)nc(NC(=O)/C=C/c2ccccc2Cl)c1	Wnt act 44 (no result: C2C12 statin, esBAF inh)
COc1ccc(/C=C2\CCc3ccccc3C2=O)cc1OC	none (no result: Wnt act)
CC(C)Oc1ccc(C(=O)OCC(=O)c2ccc[nH]2)cc1	Wnt act 45, esBAF inh 65, MITF act 89
CCc1ccc(Nc2ncc3c(n2)CC(C)CC3=O)cc1 (configuration not stated)	MITF act 107 (no result: C2C12 statin, esBAF inh)
CCN(CC)C(=O)c1sc(NC(=O)C(Sc2ccccc2)c2ccccc2)c(C(=O)OC(C)C)c1C (configuration not stated)	C2C12 statin 101 (no result: Wnt act)
Cc1ccc2c(c1)COc1c3ccc(C(=O)N[C@@H](CO)C(C)C)cc3nn1-2	Wnt act 34, esBAF inh 73, MITF act 114
O=c1cc(-c2ccccc2)oc2ccc(Br)cc12	Wnt act inconclusive
CN(C)C(=O)C[C@H]1C[C@H]2c3cc(NC(=O)NC4CCCCC4)ccc3O[C@H]2[C@@H](CO)O1	none (no result: Wnt act, MITF act, Rtt109 Vps75)
C[C@@H]1CN([C@H](C)CO)C(=O)c2cc(NC(=O)Nc3ccc(F)cc3)ccc2O[C@@H]1CN(C)Cc1ccccc1	none (no result: Wnt act, MITF act, Rtt109 Vps75)
COc1ccc(S(=O)(=O)N2C[C@@H](O)COC[C@@H]3O[C@H](CC(=O)NCCN4CCCCC4)CC[C@H]32)cc1	none (no result: Wnt act, MITF act, Rtt109 Vps75)
Cc1onc(-c2ccccc2Cl)c1C(=O)OCC(=O)Nc1ccc2c(c1)OCO2	none (no result: C2C12 statin, Wnt act, esBAF inh)
C[C@@H]1CN([C@@H](C)CO)C(=O)Cc2cc(N(C)C)ccc2O[C@H]1CN(C)C(=O)Nc1ccc2c(c1)OCO2	none (no result: Wnt act, MITF act, Rtt109 Vps75)
COc1ccc(Oc2nccc(-c3ccc(F)cc3)c2C#N)cc1	none (no result: Wnt act)
O=c1cc(-c2ccc3c(c2)OCCO3)oc2ccc(Cl)cc12	Wnt act 47 (no result: C2C12 statin)
COc1ccc(S(=O)(=O)N(CC(C)C)CC(C)C)c2cccnc12	C2C12 statin 154
Cc1ccc(S(=O)(=O)Nc2ccc3c(c2)C(=O)N([C@@H](C)CO)C[C@H](C)[C@@H](CN(C)C(=O)Nc2c(C)noc2C)O3)cc1	none (no result: Wnt act, MITF act, Rtt109 Vps75)
O=C(Nc1nccs1)c1ccc(NC(=O)c2ccco2)cc1	esBAF inh 50 (no result: Wnt act)
CCN(CC)S(=O)(=O)c1ccc(NS(=O)(=O)c2cccc(C)c2)cc1	Wnt act 39.5
COc1ccc2nc(N3CCCC(C(=O)NCCc4ccc(OC)c(OC)c4)C3)sc2c1 (configuration not stated)	esBAF inh 53.0
COc1ccccc1C1=NC(c2ccc(C)cc2)N=C1C (configuration not stated)	Wnt act 52 (no result: C2C12 statin, esBAF inh)
CN(C)c1ccc(CNc2nc(-c3ccccc3)nn2S(C)(=O)=O)cc1	none
O=[N+]([O-])c1ccc2[nH]c(O)c(N=Nc3ccc(F)cc3)c2c1	none (no result: MITF act)
CCCNC(=O)N(C)C[C@H]1Oc2cc(C#Cc3ccccn3)ccc2S(=O)(=O)N([C@@H](C)CO)C[C@H]1C	none (no result: C2C12 statin, Wnt act, MITF act, Rtt109 Vps75)
COc1ccc(C(=O)COC(=O)c2cccc(-n3cnnn3)c2)c(OC)c1	esBAF inh 56, MITF act 92
O=C(C[C@H]1CC[C@H](NS(=O)(=O)c2cccc(F)c2)[C@@H](CO)O1)NCc1ccc2c(c1)OCO2	none (no result: Wnt act, MITF act, Rtt109 Vps75)
Cc1cc(C)n(C(N)=NC(=O)c2ccccc2)n1	Wnt act 43 (no result: C2C12 statin, esBAF inh, MITF act, Rtt109 Vps75)
C[C@H](CO)N1C[C@H](C)[C@@H](CN(C)Cc2ccccc2)Oc2c(NC(=O)c3cnccn3)cccc2C1=O	none (no result: Wnt act, MITF act, Rtt109 Vps75)
CCC/C=N/Nc1nc2ccccc2s1	Wnt act 75 (no result: C2C12 statin, esBAF inh)
Cc1ccc(SCc2cc(-c3ccc(Cl)cc3)no2)cc1	none (no result: C2C12 statin, Wnt act, esBAF inh)
Cc1cc(C(=O)Nc2nccs2)c2cc(F)ccc2n1	none (no result: C2C12 statin, esBAF inh)
COc1cccc(NC(=O)N2CC[C@@H]3[C@@H](CO)N(C)c4ccc(-c5ccccc5)cc4[C@@H]32)c1	none (no result: Wnt act, MITF act, Rtt109 Vps75)
Cc1ccc(N=Nc2c(N)n(-c3ccccc3)[nH]c2=O)cc1	esBAF inh 41.5 (no result: Wnt act)
CCC(=O)N[C@H]1CC[C@H](CCNC(=O)Nc2ccc(C(F)(F)F)cc2)O[C@@H]1CO	none (no result: Wnt act, MITF act, Rtt109 Vps75)
Cn1cnc(S(=O)(=O)N2C[C@@H](O)COC[C@@H]3O[C@H](CC(=O)N4CCN(c5ccccc5)CC4)CC[C@H]32)c1	none (no result: Wnt act, MITF act, Rtt109 Vps75)
Nc1ccc2ccccc2c1[N+](=O)[O-]	none
O=C(O)c1cncc(C#CCC2CCCCC2)c1	esBAF inh 61
C/C=C/c1ccc2c(c1)O[C@H](CN(C)C(=O)C1CCC1)[C@@H](C)CN([C@H](C)CO)S2(=O)=O	none (no result: Wnt act, esBAF inh, MITF act, Rtt109 Vps75)
Cc1cc(=O)oc2cc(OC(=O)c3ccccc3)ccc12	none
Cc1cccc(NC(=O)CNC(=O)COc2ccc(C(=O)c3ccc(F)cc3)cc2)c1C	Wnt act 42.4 (no result: C2C12 statin, esBAF inh)
Cc1ccc(C(=O)CCNc2ccc(Br)cc2)o1	none (no result: C2C12 statin)
O=C1/C(=C\c2ccccc2)CCc2c1[nH]c1ccccc21	Wnt act 39
COc1ccc(NC(=O)N(C)C[C@H]2OCCCC[C@@H](C)Oc3ccc(NC(=O)Cc4ccccc4)cc3C(=O)N([C@H](C)CO)C[C@@H]2C)cc1	none (no result: C2C12 statin, Wnt act, MITF act, Rtt109 Vps75)
c1cncc(CSc2ccc(-c3cccs3)nn2)c1	esBAF inh 56
O=C(NCCc1c[nH]c2ccccc12)c1cc(Cl)c2c(c1)OCO2	Wnt act 36, esBAF inh 47, MITF act 113
COC(=O)c1ccc(-c2ccc(OC)c([C@H]3[C@H]4C=CC[C@@H](C)[C@@H]4C(=O)N3Cc3ccccc3)c2)cc1	esBAF inh 79
CCC(=O)Nc1nnc(/C=C/c2ccc(OC)cc2)s1	Wnt act 34.0 (no result: C2C12 statin, esBAF inh, MITF act)
O=C(NC[C@@H]1N[C@@H](CO)[C@H]1c1ccc(C2=CCCCC2)cc1)c1cccc(F)c1	none (no result: Wnt act, MITF act, Rtt109 Vps75)
C[C@@H]1CN([C@@H](C)CO)C(=O)Cc2cc(NS(=O)(=O)c3ccc(F)cc3)ccc2O[C@@H]1CN(C)S(=O)(=O)c1cn(C)cn1	none (no result: Wnt act, MITF act, Rtt109 Vps75)
CCCNS(=O)(=O)c1ccc(CCC(=O)NCc2ccc3c(c2)OCO3)cc1	none (no result: C2C12 statin, Wnt act, esBAF inh)
O=C(CSc1nnc(-c2ccc(O)cc2)o1)N1CCOCC1	none (no result: C2C12 statin, Wnt act, MITF act)
NC(=O)c1cccc(-c2csc(C(O)c3cccc(Cl)c3)n2)c1 (configuration not stated)	none (no result: MITF act, Rtt109 Vps75)

Screening results (PubChem)
